Screens: PubChem, several laboratories
Hits are enriched below; roughly 13% of the tested compounds scored in any of these assays.
RAM inhibit = blocks the yeast RAM network. S. cerevisiae dse1pr::URA3 reporter, 5-FOA growth OD615, 2 d; analog-sensitive cbk1-as2 kinase mutant strain. inhibition, % at 50 µM. actives 1.8% (n = 190,000);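 active = inhibition above a set limit, 3 SD over mean compound inhibition, cut at about 8.4% in these data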;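 also: inhibition rescues growth on 5-FOA so higher OD means more RAM inhibition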
CHOP inhibitor = CHOP inhibition in unfolded protein response; inhibition, % at 10 µM; AID 2732; actives 3.8% (n = 220,000); CHO-K1 CHOP-promoter luciferase, tunicamycin-induced, 15-18 h;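 active = compounds that reduced the stress-induced luciferase reporter signal by more than about 70% of percent inhibition, limit read from the data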
L major viab = reduces viability of Leishmania major promastigotes. actives 9% (n = 200,000). AID 1063. inhibition, % at 10 µM. resazurin fluorescence viability; in the data active = inhibition above about 50%;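 also: promastigotes grown with compound for 44 hours at 28 °C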
WT yeast gro inh = growth inhibition of WT yeast, mitochondrial fusion screen. mitochondrial fusion phenotypic screen, WT strain. inhibition, % at 10 µM. actives 2.1% (n = 190,000); in the data active = inhibition above about 58%; tested in S. cerevisiae
CHOP inh conf = confirmation of CHOP induction inhibitors; shares compounds with CHOP inhibitor; CHO-CHOP promoter luciferase reporter, tunicamycin-induced, luminescence; inhibition, % at 10 µM; actives 45% (n = 2,100); AID 504437;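 active = mean of three repeat readings of reporter signal inhibition above a set limit, cut at about 70% in these data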
Each line names hits and unclear results; the compound was inactive in the other large screens (follow-up assays come after a bar, where shown).

CC(C)NC(=O)NC(=O)CSc1nnc(COc2ccccc2F)n1C(C)C1CC2CCC1C2 (stereo unspecified)	CHOP inhibitor 106, L major viab 51 | CHOP inh conf inactive
CC(=O)c1cn(CCC(C)C)c(=O)[nH]c1=O	none
Cc1ccc(S(=O)(=O)Nc2ccc(Cl)cc2)cc1NC(=O)c1cc2c(s1)CCCC2	CHOP inhibitor 103.5 | CHOP inh conf inactive
O=C(Cn1cnc2sc(-c3ccccc3)cc2c1=O)NCc1ccccc1	none
COC(=O)C1=CN(CCCN2CCCC2=O)C=C(C(=O)OC)C1c1cccs1	none
O=C(Nc1cc(Cl)cc(Cl)c1)c1cccc(OC(F)F)c1	CHOP inhibitor 97 | CHOP inh conf inactive
COc1ccc2nc(Nc3nc(CSc4nc5ccccc5[nH]4)cc(=O)[nH]3)nc(C)c2c1	CHOP inhibitor 102.5, L major viab 100.1 | CHOP inh conf 102.8
Cc1ccc(C(=O)NC2CCCc3ccccc32)o1 (stereo unspecified)	none
CCOP(=O)(OCC)C(Nc1cccc(C(F)(F)F)c1)c1ccc(F)cc1 (stereo unspecified)	none
CCCC(=O)NC(NC(=S)Nc1ccc(N=Nc2ccccc2)cc1)C(Cl)(Cl)Cl (stereo unspecified)	CHOP inhibitor 100, L major viab 57 | CHOP inh conf 83
COC(=O)/C(=C(/F)Sc1cc(C)c(O)c(C)c1)C(F)(F)F	CHOP inhibitor 97.5, WT yeast gro inh 94.1 | CHOP inh conf 118.3
Cc1ccc(S(=O)(=O)CCc2nnc(NC(=O)c3cnccn3)s2)cc1	none
COCN(C#N)c1nc(N(C)C)nc(N(C)C)n1	none
CC1=C(C)CS(=O)N(S(=O)(=O)c2ccc(Cl)cc2)C1 (stereo unspecified)	none (no result: CHOP inhibitor) | CHOP inh conf inactive
COc1ccc([C@H]2C=C3CN(C(=O)OC(C)(C)C)S(=O)(=O)[C@H]3C[C@H]2OC(=O)c2cccs2)cc1	none (no result: RAM inhibit, L major viab, WT yeast gro inh)
CC1=NOC(=O)/C1=C/c1ccc2c(c1)OCO2	CHOP inhibitor 100 | CHOP inh conf inactive
CCn1c(C)nc2cc(-c3nc4n(n3)Cc3ccccc3-4)ccc21	none (no result: CHOP inhibitor) | CHOP inh conf 138
COc1cc(OC)nc(-n2ncc(Br)c(Br)c2=O)n1	CHOP inhibitor 111.0, L major viab 100.3 | CHOP inh conf 118.5
COc1ccc(/C=N/NC(=O)c2nc(Cl)c(Cl)c(N)c2Cl)cc1COc1ccc(F)cc1F	CHOP inhibitor 100 | CHOP inh conf inactive
O=C(O)COCC(=O)Nc1ccccc1-c1ccccc1	none
O=S(=O)(NC1=NCCC1)c1ccc(F)cc1F	none
COC(=O)[C@H](Cc1ccccc1)NC(=O)Nc1ccc(C)cc1	none
CCOC(=O)COc1ccccc1/C=C\[N+](=O)[O-]	CHOP inhibitor 107, L major viab 100, WT yeast gro inh 69 | CHOP inh conf 86
O=C(/C=C/c1cn(-c2ccccc2)nc1-c1cccc(Cl)c1)N1CCN(c2ccccn2)CC1	none
CC1CCC(C(C)C)C(OCC(O)CN2CCN(Cc3ccccc3)CC2)C1 (stereo unspecified)	CHOP inhibitor 99, L major viab 93 | CHOP inh conf 104
CCCCn1c(=O)[nH]c(=O)c2c1nc(-c1ccc(OCCC)c(OCC)c1)n2C	CHOP inhibitor 101 (no result: RAM inhibit, L major viab, WT yeast gro inh) | CHOP inh conf 91
CCn1c(O)c(/C=C2\C=NN=C2c2ccccc2)sc1=S	CHOP inhibitor 98 (no result: RAM inhibit, L major viab, WT yeast gro inh) | CHOP inh conf inactive
O=C(O)CN(c1cccc(C(F)(F)F)c1)S(=O)(=O)c1ccccc1	none
COc1ccc(/C=C(\C#N)c2nc3ccc(C)cc3[nH]2)cc1Oc1ccc(C(F)(F)F)cc1[N+](=O)[O-]	CHOP inhibitor 101.6 | CHOP inh conf inactive
Cc1n[nH]c(=S)n1/N=C/c1ccccc1OCc1ccc(Cl)cc1Cl	CHOP inhibitor 101.6 | CHOP inh conf inactive
O=C(Nc1cccc(-c2nc3ccccc3[nH]2)c1)c1cccc(NC(=O)c2ccco2)c1	CHOP inhibitor 107, L major viab 82 | CHOP inh conf inactive
O=C(NCc1ccccc1)c1cc(-c2ccncc2)nc2ccc(S(=O)(=O)N3CCOCC3)cc12	CHOP inhibitor 102.6 | CHOP inh conf 107.5
Cc1cc(=O)oc2cc(OCC(=O)NCCCN3CCOCC3)ccc12	CHOP inhibitor 99.8 | CHOP inh conf inactive
COC(=O)CSC1=C(C#N)C(=O)NC(c2ccccc2)S1 (stereo unspecified)	CHOP inhibitor 99 | CHOP inh conf inactive
OCCC1CN(Cc2cccn2-c2ncccn2)CCN1C1CCCC1 (stereo unspecified)	none
O=c1cc(-c2c(F)c(F)c(F)c(F)c2F)oc2c(F)c(F)c(F)c(F)c12	CHOP inhibitor 109, L major viab 58 | CHOP inh conf 124
CNc1nc(N/N=C/c2cc3c(cc2[N+](=O)[O-])OCO3)nc(Nc2ccccc2)n1	CHOP inhibitor 106, L major viab 65 | CHOP inh conf inactive
Cc1cccnc1CCNC(=O)CC1C(=O)NCCN1CC1CCCCC1 (stereo unspecified)	none
CCOC(=O)C(=CNc1ccc(-c2ccco2)c(Cl)c1)C(=O)OCC	none (no result: RAM inhibit, L major viab, WT yeast gro inh)
C=CCOc1ccc2c(c1)C(=NO)c1cc(OCC=C)ccc1-2	CHOP inhibitor 104, L major viab 96 | CHOP inh conf inactive
CC1(C)C2CCC(C2)C1(C)NC(=O)CNC1CCCCC1 (stereo unspecified)	none
CC1=NOC(=O)/C1=C\c1ccc2c(c1)OCO2	CHOP inhibitor 101 | CHOP inh conf inactive
COc1ccccc1N1C(=O)CC1(C#N)c1ccc(OCc2ccccc2)cc1 (stereo unspecified)	none
COc1ccc(-c2nn(-c3ccccc3)cc2/C=N/NC(=O)c2ccc3c(c2)OCO3)cc1	none
COc1ccc(CNC(=O)CS(=O)CC(=O)O)cc1OC (stereo unspecified)	none
COc1ccc(CC2(CO)CCN(CC3=Cc4cc(Cl)ccc4OC3)CC2)cc1	CHOP inhibitor 102, L major viab 89 | CHOP inh conf 105
O=C(CCSc1nc(-c2ccc3c(c2)OCO3)cc(C(F)(F)F)n1)NCc1ccccc1	none
CC1(C)CC(=O)c2cc(C(=O)NCc3ccco3)c(=O)n(-c3ccccc3)c2C1	none
COc1ccccc1N(C)S(=O)(=O)c1ccc(C(=O)OCC(=O)NCC(F)(F)F)cc1	none
CCCCc1c(C)c(C#N)c2[nH]c3ccccc3n2c1=O	CHOP inhibitor 102.9, L major viab 65.0 | CHOP inh conf inactive
CCN(CCO)c1ncnc2c1sc1nc(CC(C)C)c3c(c12)CC(C)(C)OC3	CHOP inhibitor 106 | CHOP inh conf 92
Cc1ccc2[nH]c(=O)c3cc(C(=O)N(C)c4ccccc4C)sc3c2c1	CHOP inhibitor 101.2 (no result: RAM inhibit, L major viab, WT yeast gro inh) | CHOP inh conf inactive
CN(C)CCNC(=O)c1ccc(CS(=O)(=O)c2c(Cl)cccc2Cl)o1	none
O=S(=O)(/C(=C/c1ccc(C(F)(F)F)cc1)c1nc2ccccc2[nH]1)c1ccccc1	CHOP inhibitor 109, L major viab 100 | CHOP inh conf 134
CCOc1ccc(-c2n[nH]c(C)c2Oc2ccc(OC)cc2)c(O)c1	CHOP inhibitor 108 | CHOP inh conf 88
O=C(CN1c2ccccc2Sc2ccccc21)NNC(=O)Nc1cccc(Cl)c1	CHOP inhibitor 103.1 (no result: RAM inhibit, L major viab, WT yeast gro inh) | CHOP inh conf 117.5
CC(C)(C)NC(=O)NC(=O)CN1CCN(c2cccc(Cl)c2)CC1	none (no result: RAM inhibit, L major viab, WT yeast gro inh)
O=C(CCc1nnc(-c2ccc3c(c2)OCO3)o1)NC(c1cccnc1)C(F)(F)F (stereo unspecified)	none
CN(C(=O)CS(=O)(=O)c1cccc(Cl)c1)c1ccccc1	none
